About 1,300 (0.41%) of roughly 320,000 compounds were called active. Another 3% or so got no clear call; they are omitted. The rule behind the calls is not given here. The list is a sample of the results. Entries with a potency or affinity are not part of this list. Peptide text beside a SMILES is read from it. * marks the point of attachment. Boc = CC(C)(C)OC(=O)*; OtBu = CC(C)(C)O*

The assay in a line: growth inhibition of non-replicating M. tuberculosis (AID 488890).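 Note: plate controls were DMSO cells for no effect and high antibiotic wells for full effect.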 The settings on record: Mycobacterium tuberculosis non-replicating, at 25 µM, stronger effect = higher value.
In the case of `CCCCC[C@@H]1C=C(C(=O)O)[C@H](c2ccc3c(c2)OCO3)N1S(=O)(=O)c1ccc(C)cc1`, the inhibition – broadly, the drop in the measured response relative to a control, in per cent – stood at 27.2%.

For the compound `COC(=O)C1ON2OC(C(=O)OC)C(C(=O)OC)C2C1CC(C)=O` (stereo unspecified), the inhibition was -1.62%.

With `Cc1ccc(-c2nnc(C)c(N3CC(C)OC(C)C3)n2)cc1` (stereo unspecified), the inhibition amounted to 2.5%.

Take `Cc1ccc(-c2nnc(C)c(N3CCOCC3)n2)cc1`: the inhibition turned out to be 7.79%.

Turning to `CCOC(=O)C1=C(N)OC2=C(C(=O)CC(C)(C)C2)C1c1ccc(C)s1` (stereo unspecified), the inhibition came to 64.3%.

For `O=C(COC(=O)c1cccnc1Cl)NCCCc1ccccc1`, the inhibition stood at 27.7%.

With `COc1ncccc1-c1nnn(-c2ccccc2Br)n1`, the inhibition amounted to 3.8%.

For `CCOC(=O)COc1ccc2c(c1)c(C(C)=O)c(C)n2-c1ccccc1`, the inhibition was 19.1%.

In the case of `C#CCOc1ccc2c(c1)c(C(C)=O)c(C)n2Cc1ccccc1`, the inhibition was -5.53%.

Turning to `O=C(COc1ccc(F)cc1Br)NCc1ccccn1`, the inhibition stood at 28.1%.

Turning to `COc1ccc(S(=O)(=O)NCc2ccncc2)cc1NC(=O)c1ccc(Cl)cc1`, the inhibition turned out to be 5.22%.

Regarding `Cc1oc2c(c(=O)c1C)C(=O)CC(c1ccccc1)C2` (stereo unspecified), the inhibition is -6.93%.

Turning to `Cc1c(C(=O)O)[nH]c2c1C(=O)CC(c1ccccc1)C2` (stereo unspecified), the inhibition was found to be 4.15%.

Consider `Cc1cc(Cl)ccc1N1C(=O)CC(NNC(=O)c2cccnc2)C1=O` (stereo unspecified), for which the inhibition worked out at 5.86%.

Turning to `CCS(=O)(=O)N1CCC(NC(=O)C2CCCCC2)CC1`, the inhibition was -9.82%.

In the case of `CCOC(=O)c1csc(NC(C)=O)n1`, the inhibition is -1.23%.

For `Cc1onc(-c2ccccc2)c1-c1csc(COc2ccccc2)n1`, the inhibition was 33.1%.

For `CCOC(=O)c1csc(NC(=O)COc2ccc(Cl)cc2Cl)n1`, the inhibition came out at 80.3%.

On to `CCC(=O)NNC(=O)c1cc(COc2cc(Cl)cc(Cl)c2)on1`, for which the inhibition was 40%.

In the case of `CC(C)NC(=O)NNC(=O)c1cc(COc2cc(Cl)cc(Cl)c2)on1`, the inhibition was 31.8%.

For the compound `CCOC(=O)c1csc(N)n1`, the inhibition is -4.96%.

`CCOC(=O)c1csc(-c2ccc(OC)c(OC)c2)n1`: the inhibition worked out at 32.3%.

`CC(=O)c1csc(COc2ccccc2)n1`: the inhibition was -0.92%.

Regarding `COc1ccc(OC)c(Nc2nc(N)nc(CSc3nnc(N)s3)n2)c1`, the inhibition is -6.45%.

Turning to `N#CC1(NC(=O)CSc2nnc(-c3ccccc3F)n2N)CCCCC1`, the inhibition is -6.24%.

`O=C(CCN1C(=O)C2CC=CCC2C1=O)NC1CCCCC1` (stereo unspecified): the inhibition was -1.44%.

Take `COc1ccc(-c2cn(-c3ccc(Cl)cc3)c3[n+]2CCCCC3)cc1`: the inhibition worked out at 10.6%.

For `O=C(c1ccc(N2CC3CC(C2)c2cccc(=O)n2C3)c([N+](=O)[O-])c1)N1CCCC1` (stereo unspecified), the inhibition was -6.65%.

In the case of `O=C(C1=NN[C@@H]2C(=O)N(Cc3ccccc3)C(=O)[C@H]12)c1ccc(F)cc1`, the inhibition came to 5.43%.

`N#CCP(=S)(c1ccccc1)c1ccccc1`: the inhibition is 24.1%.

As to `CCCNC(=O)C(Cc1ccccc1)NC(=O)c1ccc(-c2ccccc2)cc1` (stereo unspecified), the inhibition is 4%.

Turning to `COc1ccc(CN(CC2CCC(C(=O)O)CC2)C(=S)Nc2cc(Cl)ccc2OC)cc1` (stereo unspecified), the inhibition was found to be 2.05%.

`CC(NC(=O)C(CC(=O)OC(C)(C)C)NC(=O)OC(C)(C)C)C(N)=O` (stereo unspecified) (Boc-Asp(OtBu)-Ala-NH2; configuration not given here): the inhibition was -0.24%.

`Cc1onc(C(=O)NN)c1-c1csc(COc2ccc(Cl)cc2)n1`: the inhibition came out at 13.2%.

Turning to `Nc1nonc1-c1noc(COc2ccccc2Cl)n1`, the inhibition amounted to 5.72%.

Take `CCOC(=O)c1ccccc1-c1csc(N)n1`: the inhibition was found to be 6.53%.

Turning to `Cc1onc(-c2ccc(Cl)cc2Cl)c1-c1csc(COc2ccccc2)n1`, the inhibition was -7.56%.

As to `CCOC(=O)c1csc(NC(=O)c2ccc(OCC)cc2)n1`, the inhibition is 19.8%.

As for `CC(=O)c1csc(COc2ccc(Cl)cc2)n1`, the inhibition is 38.9%.

As for `CCn1cc(C(=O)NCC2CCCO2)c(=O)c2cc(S(=O)(=O)N3CCCCCC3)ccc21` (stereo unspecified), the inhibition amounted to 4.04%.

For `COc1ccccc1C(=O)Nc1c2c(nn1-c1cccc(C)c1C)CS(=O)(=O)C2`, the inhibition came out at 2.28%.

In the case of `CC(C)c1ccc(NC2CCCN(C(=O)c3ccc(Cn4cnnn4)cc3)C2)cc1` (stereo unspecified), the inhibition amounted to 10.9%.

As to `CS(=O)(=O)N1CCCC(C(=O)Nc2ccc(F)c(F)c2)C1` (stereo unspecified), the inhibition is -12.2%.

On to `Nn1c(SCC(=O)Nc2ccc3c(c2)OCCO3)nncc1=O`, for which the inhibition was -11.2%.

In the case of `Cc1ccc(N/C=C/C(=O)C(C)(C)C)c(O)c1`, the inhibition was 6.34%.

For `CCOc1ccccc1N/C=C/C(=O)C(C)(C)C`, the inhibition was found to be 0.25%.

On to `Cc1ccc(N/C=C/C(=O)c2ccco2)c(O)c1`, for which the inhibition was determined as 12.5%.

With `NC(=O)c1ccccc1N/C=C/C(=O)c1ccco1`, the inhibition is -0.65%.

Consider `C=C(C)COc1ccc(-c2[nH]ncc2Oc2ccc(OC)cc2)c(O)c1`, for which the inhibition is -5.21%.

In the case of `COc1ccc(C(c2c(N)[nH]c(=S)[nH]c2=O)c2c(N)[nH]c(=S)[nH]c2=O)cc1`, the inhibition was -18.4%.

`COc1ccc(-c2nc(CCl)cs2)cc1`: the inhibition was determined as 7.52%.

For the compound `COc1ccc(-c2csc(-c3ccc(O)cc3)n2)cc1`, the inhibition is 40%.

As to `O=C(CSc1c2c(nc3cc(Cl)ccc13)CCCC2)NCCCN1CCOCC1`, the inhibition worked out at 50%.

Turning to `Cc1[nH]c(=S)c(C#N)c2c1CCCC2`, the inhibition stood at 16.1%.

For `COc1ccc(CNc2nc3nc(C)c(Cl)c(=O)n3[nH]2)cc1`, the inhibition was found to be 28.1%.

On to `CC(OC(=O)c1cc(S(=O)(=O)N2CCOCC2)ccc1Br)C(=O)N1CCOCC1` (stereo unspecified), for which the inhibition was determined as 6.34%.

For `CCC1Oc2ccccc2N(CC(=O)NCCCN2CCCCC2CC)C1=O` (stereo unspecified), the inhibition was 1.4%.

With `NS(=O)(=O)c1ccc(NC2=CC(=O)C(=O)c3ccccc32)cc1`, the inhibition was 36.2%.

Turning to `CC(=O)Nc1ccc(NC2=CC(=O)c3ccccc3C2=O)cc1`, the inhibition was -2.89%.

As to `CCOC(=O)c1ccc(NC2c3ccccc3C(=O)N2c2ccccn2)cc1` (stereo unspecified), the inhibition was -6.64%.

With `CCOC(=O)c1ccccc1NC1OC(=O)c2ccccc21` (stereo unspecified), the inhibition is -8.12%.

As to `CCOC(=O)c1ccc(NC(=O)C(C)N2C(=O)c3ccccc3C2=O)cc1` (stereo unspecified), the inhibition is -8.22%.

Regarding `O=C1C=C(Nc2ccccc2)C(=O)c2ccccc21`, the inhibition stood at 56.9%.

Regarding `CCOC(=O)c1c(C)[nH]c(C(=O)COC(=O)Cn2cc(C(F)(F)F)ccc2=O)c1C`, the inhibition was 2.63%.

On to `CCCc1nnc(NC(=O)CCC(=O)Nc2ccc(F)cc2)s1`, for which the inhibition is -5.14%.

For `CCN(C(=O)c1ccc(Cl)c(S(=O)(=O)Nc2c(C)n(C)n(-c3ccccc3)c2=O)c1)c1ccccc1`, the inhibition came to 5.47%.

On to `CCN(CC)C(=O)Cn1cc(C(=O)C(=O)N2CCCc3ccccc32)c2ccccc21`, for which the inhibition is 16.8%.

Consider `Cc1cc(/C=C2\NC(=O)NC2=O)c(C)n1-c1cccnc1`, for which the inhibition was -6.79%.

As to `S=C(Nc1ccccc1)N1CCC(Cc2ccccc2)CC1`, the inhibition worked out at 5.68%.

Turning to `O=C(N/N=C/c1cc(Br)ccc1O)c1cccc(N2CCCC2=O)c1`, the inhibition was determined as 54.7%.

As to `COc1ccc(O)c(/C=N/NC(=O)c2cccc(N3CCCC3=O)c2)c1`, the inhibition was 5.55%.
